Consider 40 compounds from PubChem BioAssay (Tox21).

Each structure is given as a SMILES string. Inconclusive results are not listed. Values without a mark were called inactive. Activity calls are given as the source filed them. Calls come from the whole dose curve; as a rule, active = well fitted cell-killing curve with a large enough effect in the repeat runs; inconclusive = weak or mixed curves; inactive = flat fitted curve, though single readings scatter.
% is set by controls: 0 for no effect and ±100 for the full control effect; potency is the fitted concentration of half-maximal effect.

The nature of the assay: qHTS RealTime-Glo MT Cell Viability Assay in HepG2 cells - 8 hour (AID 1224873). Note: nearly all actives have a fitted effect of over 55% in size. To be noted: RealTime-Glo luminescence; series mostly up to 76.8 µM; viability change, negative = cytotoxic: at the top concentration. An excerpt:
National Center for Advancing Translational Sciences [NCATS]
NIH Chemical Genomics Center [NCGC]
U.S. Environmental Protection Agency [EPA]
National Institutes of Environmental Health Sciences [NIEHS]
National Toxicology Program [NTP]
U.S. Food and Drug Administration [FDA]
Measure of cell viability is critical in the cell-base assay. Analysis of cell viability is necessary for the characterization of cell responses to cytotoxic drugs and environmental stress. A RealTime-Glo MT Cell Viability Assay to monitor cell viability in real time of continues cell culture during 40 hours of compound treatment was used to screen Tox21 10K library compounds in HepG2 cells. The RealTime-Glo MT Cell Viability Assay is a nonlytic, homogeneous, bioluminescent method to measure cell viability in real time using a simple, plate-based method. The assay involves adding NanoLuc luciferase and a cell-permeant prosubstrate to cells in culture. Viable cells reduce the proprietary prosubstrate to generate a substrate for NanoLuc luciferase. This substrate diffuses from cells into the surrounding culture medium, where it is rapidly used by the NanoLuc Enzyme to produce a luminescent signal. The signal correlates with the number of viable cells, making the assay well suited for cytotoxicity studies.
Tox21 Assay Protocol Summary:
The mixture of HepG2 cell suspension and reagents were dispensed at 600cells/6 ul/well in 1536-well tissue culture treated black solid bottom plates using a Multidrop dispenser. After the assay plates were incubated at a 37 C/5% CO2 incubator for 5 hours, 23 nL of compounds dissolved in DMSO, positive and negative controls was transferred to the assay plate by a pintool work station. The plates were incubated at 37 C for 40 hours. The luminescence intensity were measured at 0h, 8h, 16h, 24h, 32h and 40h time points using ViewLux plate reader during compound treatment.
For orientation: qHTS replaces the single test concentration by a dilution series.
For `CC(C)CC(=O)C1C(=O)c2ccccc2C1=O`, the “viability change, negative = cytotoxic” value is -4.27%.
Same read-out and setting: the result for `COc1ccc(C(=O)c2ccc(OC)cc2O)c(O)c1` reads -12.3%; that for `CCN(CC)CCOC(=O)C(c1ccccc1)C1CCCCC1` (stereo not given), -23% [at 35.3 µM]; that for `C#Cc1cccc(Nc2ncnc3cc(OCCOC)c(OCCOC)cc23)c1`, -8.79% [at 35.3 µM].
`Cc1ccc(C(=O)Oc2ccc(C(O)CNC(C)(C)C)cc2OC(=O)c2ccc(C)cc2)cc1` (stereo not given): the Potency was 21.3 µM (active).
For `COc1cc(Cl)ccc1Oc1ccc(Cl)cc1Cl`, the “viability change, negative = cytotoxic” value was -6.85%.
Consider `CC1OC(=O)C(C)OC1=O` (stereo not given), for which the “viability change, negative = cytotoxic” value was 5.89%.
On to `CCC(Cl)CCC(Cl)C(Cl)CC(Cl)C(Cl)C(Cl)CCl` (stereo not given), for which the “viability change, negative = cytotoxic” value was -0.0955%.
The same measure, in the same setting: as for `CC[N+](C)(CC)CCOC(=O)C(O)(c1ccccc1)C1CCCCC1` (stereo not given), the figure is -2.53% [at 35.3 µM].
On the same count and under the same terms, as for `CCCCc1nc2cccnc2n1Cc1ccc(-c2ccccc2-c2nnn[nH]2)cc1`, the figure is -4.63%; as for `COc1ccc(C)cc1[N+](=O)[O-]`, 0.289%; as for `CC(C)(O)c1ccc(CNC(=O)c2cccnc2Oc2ccc(F)cc2)cc1`, -0.171%.
For the compound `CCCCCCCCCCCCCCOS(=O)(=O)O`, the “viability change, negative = cytotoxic” value was -4.73%.
The same measure, in the same setting: as for `CC(COCCO)OCCO` (stereo not given), the figure is 7.53%; as for `CCCCCCCCCCCCN1CCCCCC1=O`, -5.16%; as for `Clc1ccc(Cn2c(CN3CCCC3)nc3ccccc32)cc1`, -26.9% [at 35.3 µM].
Consider `CCCCC(CC)COC(=O)COc1ccc(Cl)cc1Cl` (stereo not given), for which the “viability change, negative = cytotoxic” value is -8.43%.
With `CC[N+]1(CC)CCC(=C(c2ccccc2)c2ccccc2)C1C` (stereo not given), the “viability change, negative = cytotoxic” value was -9.59% [at 35.3 µM].
Consider `O=C(O)C1(C(=O)O)CCC1.[NH2-].[NH2-].[Pt+2]`, for which the “viability change, negative = cytotoxic” value is 4.57% [at 35.3 µM].
Still for that read-out and setting: the result for `CCCCCCCCCCCCCCCCOS(=O)(=O)O` reads -2.31% [at 35.3 µM]; that for `CN(C)CCN(Cc1ccc(Cl)cc1)c1ccccn1`, 0.837% [at 35.3 µM]; that for `O=C(NCCO[N+](=O)[O-])c1cccnc1`, 9.54% [at 35.3 µM].
Turning to `CN(C)C(=O)NC1(c2ccccc2)CCN(CC[C@@]2(c3ccc(F)c(F)c3)CN(C(=O)c3ccccc3)CCO2)CC1`, the “viability change, negative = cytotoxic” value is -5.12%.
The same measure, in the same setting: as for `C/C=C(/C(=C/C)c1ccc(OC(C)=O)cc1)c1ccc(OC(C)=O)cc1`, the figure is -0.788% [at 35.3 µM]; as for `C/C=C/C=C/CO`, -1.69%; as for `CC(C)(C)OCC1CO1` (stereo not given), -0.541%.
The same measure, in the same setting: the result for `CC(=O)OC[C@H]1O[C@@H](n2ncc(=O)[nH]c2=O)[C@H](OC(C)=O)[C@@H]1OC(C)=O` reads 0.324% [at 35.3 µM].
Still for that read-out and setting: the result for `COc1cc2nc(N3CCN(C(=O)C4COc5ccccc5O4)CC3)nc(N)c2cc1OC` (stereo not given) reads -13.4% [at 35.3 µM]; that for `CC(=O)[O][Al]`, -1.15%; that for `OCCN1CCN(CCCN2c3ccccc3C=Cc3ccccc32)CC1`, 2.13% [at 35.3 µM].
On to `C=C1C(=C/C=C2\CCC[C@]3(C)[C@@H]([C@H](C)/C=C/[C@@H](O)C4CC4)CC[C@@H]23)C[C@@H](O)C[C@@H]1O`, for which the “viability change, negative = cytotoxic” value is -1.93% [at 35.3 µM].
On the same count and under the same terms, the result for `CC/C=C\CCOC(=O)CC` reads 1.04%.
On the same count and under the same terms, the result for `O=C(OCCc1ccccc1)c1ccccc1` reads -3.22%.
Same read-out and setting: the result for `CN(C)CCN(Cc1ccsc1)c1ccccn1` reads -0.504% [at 35.3 µM].
Turning to `O=C(O)c1ccc(-n2nc(-c3ccccc3O)nc2-c2ccccc2O)cc1`, the “viability change, negative = cytotoxic” value is 3.42% [at 35.3 µM].
The same measure, in the same setting: the result for `O=C1CCC(=O)O1` reads 3.23%; that for `C[N+]1(CC2COC(c3ccccc3)(C3CCCCC3)O2)CCCCC1` (stereo not given), -2.04% [at 35.3 µM]; that for `CC1=CCCC(C)(C)C12CCC(C)O2` (stereo not given), 1.17%.
On the same count and under the same terms, the result for `NC(N)=NCCC[C@H](N)C(=O)O` reads 1.03% [at 6.97 µM].
Same read-out and setting: as for `CCCC(=O)Nc1ccc(O)c(C(C)=O)c1`, the figure is 7.71% [at 35.3 µM].
